Experimental data published in PubChem BioAssay AID1159580 (chemical genetic matrix, 2015).
Several values for one entry are separate records, joined by “and”; a condition that tells them apart may be missing. Equal values may be shown once. The whole screen tested about 5,500 compounds, of which about 2,000 (36%) were called active. Roughly 18% stayed inconclusive and do not appear here. Cut-off read from the data, not from the text of the source: active = normalized growth mostly below about 0.91 (no sharp cut-off); inconclusive = no clear call, values can overlap the other calls; inactive = mostly above about 0.92. The list shows a part of the results.

Assay: chemical genetic growth profiling, strain panel (AID 1159580);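 note: tested at 20 µM; growth read once vehicle control cultures reached saturation at 30 °C; 1 = growth at the plate median or of vehicle wells; lower values mean less growth of the strain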
Conditions: S. cerevisiae deletion strains, growth OD

Measured: normalized growth

CC(C)N1C(=O)c2ccccc2NS1(=O)=O
inactive: locus YAL013W, strain DEP1, active compounds read low 1 | locus YAL021C, strain ccr4, active compounds read low 0.947 | locus YAL026C, strain drs2, active compounds read low 0.976 | locus YAL030W, strain snc1, active compounds read low 0.963 | locus YBL061C, strain skt5, active compounds read low 0.973 | locus YBR009C, strain hhf1, active compounds read low 0.961 | locus YBR021W, strain FUR4, active compounds read low 0.966 | locus YBR023C, strain chs3, active compounds read low 0.983 | locus YBR171W, strain sec66, active compounds read low 0.968 | locus YBR229C, strain ROT2, active compounds read low 1 | locus YBR231C, strain swc5, active compounds read low 0.994 | locus YBR279W, strain paf1, active compounds read low 0.977 | locus YCL011C, strain gbp2, active compounds read low 0.962 | locus YCL016C, strain dcc1, active compounds read low 0.969 | locus YCL029C, strain bik1, active compounds read low 0.999 | locus YCL069W, strain vba3, active compounds read low 0.969 | locus YCR088W, strain abp1, active compounds read low 0.978 | locus YDL005C, strain med2, active compounds read low 0.973 | locus YDL035C, strain GPR1, active compounds read low 1.01 | locus YDL040C, strain nat1, active compounds read low 0.972 | locus YDL074C, strain BRE1, active compounds read low 1.02 | locus YDL101C, strain DUN1, active compounds read low 1.01 | locus YDL134C, strain PPH21, active compounds read low 0.998 | locus YDL185W, strain tfp1, active compounds read low 1 | locus YDL192W, strain arf1, active compounds read low 1.01 | locus YDR001C, strain nth1, active compounds read low 0.955 | locus YDR069C, strain doa4, active compounds read low 0.995 | locus YDR101C, strain arx1, active compounds read low 0.999 | locus YDR137W, strain rgp1, active compounds read low 0.971 | locus YDR150W, strain NUM1, active compounds read low 0.996 | locus YDR159W, strain sac3, active compounds read low 1.02 | locus YDR162C, strain NBP2, active compounds read low 1.02 | locus YDR195W, strain ref2 0.935 | locus YDR297W, strain sur2, active compounds read low 0.988 | locus YDR318W, strain mcm21, active compounds read low 1.01 | locus YDR334W, strain swr1, active compounds read low 0.957 | locus YDR335W, strain msn5, active compounds read low 0.978 | locus YDR388W, active compounds read low 0.998 | locus YDR392W, strain spt3, active compounds read low 1.02 | locus YDR502C, strain sam2, active compounds read low 1.01 | locus YEL003W, strain gim4, active compounds read low 0.973 | locus YEL037C, strain rad23, active compounds read low 0.976 | locus YEL061C, strain CIN8 (second series), active compounds read low 0.966 | locus YEL061C, strain CIN8, active compounds read low 0.992 | locus YER015W, strain faa2, active compounds read low 0.966 | locus YER016W, strain bim1, active compounds read low 0.965 | locus YER110C, active compounds read low 1 | locus YER111C, strain swi4, active compounds read low 0.979 | locus YER155C, strain BEM2 (second series), active compounds read low 1 | locus YER155C, strain BEM2, active compounds read low 0.994 | locus YER167W, strain BCK2, active compounds read low 1 | locus YFR010W, strain ubp6, active compounds read low 0.96 | locus YGL078C, strain dbp3, active compounds read low 0.993 | locus YGL086W, strain mad1, active compounds read low 0.996 | locus YGL167C, strain pmr1, active compounds read low 0.958 | locus YGL173C, strain kem1, active compounds read low 0.979 | locus YGL227W, strain vid30, active compounds read low 0.989 | locus YGL240W, strain doc1, active compounds read low 1 | locus YGL248W, strain PDE1, active compounds read low 1.01 | locus YGL253W, strain hxk2, active compounds read low 0.984 | locus YGR078C, strain PAC10, active compounds read low 0.995 | locus YGR135W, strain pre9, active compounds read low 1.01 | locus YGR229C, strain SMI1, active compounds read low 1.02 | locus YGR252W, strain gcn5, active compounds read low 1.01 | locus YHR013C, strain ard1, active compounds read low 0.95 | locus YHR027C, strain rpn1, active compounds read low 0.968 | locus YHR030C, strain SLT2, active compounds read low 0.972 and 0.994 | locus YHR079C, strain IRE1 (second series), active compounds read low 1 | locus YHR079C, strain IRE1, active compounds read low 0.982 | locus YHR094C, strain hxt1, active compounds read low 0.996 | locus YHR129C, strain ARP1, active compounds read low 0.996 | locus YHR142W, strain chs7, active compounds read low 0.962 | locus YHR200W, strain rpn10, active compounds read low 0.995 | locus YIL066C, strain RNR3, active compounds read low 1.03 | locus YIL073C, strain SPO22, active compounds read low 1.07 | locus YIL125W, strain kgd1, active compounds read low 1.01 | locus YIR030C, strain dcg1, active compounds read low 0.997 | locus YJL092W, strain hpr5, active compounds read low 0.971 | locus YJL095W, strain BCK1 (second series), active compounds read low 0.969 | locus YJL095W, strain BCK1, active compounds read low 1.01 and 0.986 | locus YJL115W, strain asf1, active compounds read low 0.956 | locus YJL129C, strain trk1, active compounds read low 0.961 | locus YJL134W, strain LCB3, active compounds read low 1 | locus YJL154C, strain vps35, active compounds read low 0.963 | locus YJL164C, strain tpk1, active compounds read low 0.988 | locus YJL166W, strain qcr8, active compounds read low 0.987 | locus YJL168C, strain set2, active compounds read low 1 | locus YJL187C, strain SWE1 (second series), active compounds read low 0.997 | locus YJR043C, strain POL32, active compounds read low 1 | locus YJR066W, strain TOR1, active compounds read low 0.962 | locus YJR075W, strain HOC1, active compounds read low 1.02
